# RORg inh: blocks mouse ROR gamma transcriptional activity; Drosophila S2 Gal4-RORgamma UAS-luciferase reporter, 20 h; Potency, µM (top dose mostly 53.6 µM), for the others: at the highest dose activity change, negative = inhibition, usual class: inhibitors; 310,000 tested, 5.4% active; AID 2551; also: potency is read from the fitted curve at half-maximal effect; nearly all actives have a fitted effect of over 60% in size
#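 Schneider cells (Drosophila), stable Gal4 DBD–ROR gamma + UAS-luc; 1 hr cmpd preincubation; Cu2+ induction 700 uM final; 20 hr ambient; luminescence.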
# TrxR1 inh: blocks rat thioredoxin reductase 1; O89049; recombinant rTrxR1, NADPH fluorescence consumption, selenite substrate; Potency, µM (top dose mostly 114 µM), for inactives: at the top dose activity change, negative = inhibition, most hits filed as inhibitors; 390,000 tested, 1% active; also: potency is read from the fitted curve at half-maximal effect; nearly all actives have a fitted effect of over 65% in size
# Target sequence (O89049 whole entry, looked up): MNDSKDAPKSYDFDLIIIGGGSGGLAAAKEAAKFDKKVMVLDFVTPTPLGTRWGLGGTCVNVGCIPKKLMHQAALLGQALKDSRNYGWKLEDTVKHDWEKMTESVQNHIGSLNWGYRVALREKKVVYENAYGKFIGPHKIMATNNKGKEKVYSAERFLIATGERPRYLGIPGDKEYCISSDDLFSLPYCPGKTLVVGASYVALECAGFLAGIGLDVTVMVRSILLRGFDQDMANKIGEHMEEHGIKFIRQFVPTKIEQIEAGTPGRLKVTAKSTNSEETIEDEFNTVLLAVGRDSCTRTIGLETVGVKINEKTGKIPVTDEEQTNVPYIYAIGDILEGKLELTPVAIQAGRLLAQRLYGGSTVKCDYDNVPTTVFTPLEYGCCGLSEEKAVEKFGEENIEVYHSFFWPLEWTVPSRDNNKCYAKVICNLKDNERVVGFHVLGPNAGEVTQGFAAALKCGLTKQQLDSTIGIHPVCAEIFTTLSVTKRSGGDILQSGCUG
#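 Rat TrxR1 (90 nM in the dispensed reagent) was pre-reduced with 400 uM NADPH for 5 min at room temperature, then incubated with compound for 15 min. After 400 uM selenite was added, NADPH fluorescence (Ex 340/Em 450 nm) was followed for 8 min.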
# GALK inhibitor: galactokinase (human) inhibition. P51570. AID 1868. Potency, µM (titrated, usually from 57.5 µM), without a hit: top-dose activity change, negative = inhibition, most hits filed as inhibitors. 270,000 tested, 0.007% active. Purified GALK, Kinase-Glo residual ATP luminescence; also: potency is read from the fitted curve at half-maximal effect
#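 Galactose (100 uM) and ATP (35 uM) were turned over by 5 nM GALK for 1 h at RT. Kinase-Glo Plus then converted the remaining ATP into a luminescent signal.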
# Coupling enz: inhibits coupling enzyme system, counter-screen for aldolase hits; coupling enzyme system counterscreen, AmpLite Red fluorescence; activity change, negative = inhibition, % at 58.2 µM, hits read low; 290,000 tested, 0.67% active; AID 2472; in the data active = activity change below about -30%
#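 Counterscreen lacking aldolase: glyceraldehyde-3-phosphate coupling-enzyme reagent preincubated 10 min at RT with compound (at 57.5 uM final), then substrate/coupling system with AmpLite Red added; fluorescence read at 525/598 nm after 20 min RT.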
# TrxR1 substrate: rat thioredoxin reductase 1 substrate activity; AID 588456; O89049; purified TrxR1 substrate turnover, NADPH consumption readout; Potency, µM (doses to about 114 µM), for the others: at the top dose activity change, negative = substrate turnover; 390,000 tested, 0.01% active; also: potency is read from the fitted curve at half-maximal effect; nearly all actives have a fitted effect of over 50% in size
#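 Rat TrxR1, dispensed at 90 nM, was prereduced with 400 uM NADPH (final) for 5 min at ~22 deg C, then incubated with compound 15 min before 400 uM selenite. A first-read NADPH fluorescence drop versus no-compound background flagged substrates.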
# VP16 counter: counter-screen for ROR gamma inhibitors: Gal4-VP16 reporter; Drosophila S2 Gal4-VP16 UAS-luciferase, luminescence, 20 h; Potency, µM (series often up to 53.6 µM), for inactives: top-dose activity, negative = inhibition, usual class: inhibitors; 310,000 tested, 3.5% active;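 also: Gal4-VP16 expression switched on by copper sulfate through the metallothionein promoter; potency is read from the fitted curve at half-maximal effect; nearly all actives have a fitted effect of over 50% in size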
# * marks the source's active call; other numbers are inactive results; ? = inconclusive; nt = no result shown; [ ] = another dose, or the depositor's remark. Sampled rows, rich in hits. Any-hit rate of the full collection: about 5.9%. Unless noted, calls follow the shape of the dose curve; as a rule, active = well fitted curve in the direction sought with a large enough effect; inconclusive = small, poorly fitted or top-dose-only effect, or another doubt; inactive = no such curve, though single readings can be large; an effect the other way counts as inactive or inconclusive. % is scaled to controls: 0 for no effect and ±100 for the full control effect.
SMILES,RORg inh,TrxR1 inh,GALK inhibitor,Coupling enz,TrxR1 substrate,VP16 counter
Cc1nc2c(-c3ccc(F)cc3)c(C)[nH]n2c(=O)c1Cl,11.2µM*,-2.6%,0.2%,4.5,-2.4%,11.2µM*
N#Cc1c(SCC(N)=O)nc2c(c1-c1ccncc1)CCCC2,-26.3%,-2.2%,8.0%,1.0,5.4%,-0.7%
CS(=O)(=O)c1oc(-c2ccc(F)cc2)nc1S(=O)(=O)c1ccc(Cl)cc1,nt,0.501µM*,nt,nt,10.8%,nt
CCC(C)N(NC(C)=O)c1nc(Cl)nc(NC(C)C)n1 (stereo not drawn),11.2µM*,5.5%[57.1 µM],1.3%,-4.9,7.5%[57.1 µM],?
Oc1ccc(Br)cc1/C=N/NC(=S)NCCc1ccccc1,15.8µM*,-20.7%,2.2%,-2.0,-2.5%,15.8µM*
CC(C)NC(=O)NC(=O)COC(=O)c1ccc(S(=O)(=O)NCc2ccco2)cc1,nt,-11.4%,nt,nt,3.2%,nt
COc1ccc(CNC(=S)Nc2ccc(S(N)(=O)=O)cc2)cc1,33.1%,-12.9%,-0.6%,-0.8,4.4%,3.3%
CC(=O)Oc1ccc(N(c2ccccc2)S(=O)(=O)c2ccc(C)cc2)cc1,9.7%,25.6%,-1.6%,-1.4,2.1%,-10.3%
CC(C)c1nnc(NC(=O)CCS(=O)(=O)c2nc(-c3cccs3)cc(C(F)(F)F)n2)s1,1.78µM*,35.5µM*,-1.0%,3.6,14.5%,1.58µM*
Cc1onc(-c2ccccc2)c1C(=O)NNC(=O)c1ccccc1,nt,15.8%,nt,nt,2.2%,nt
Fc1ccc(-c2c[nH]c(=S)n2Cc2ccccc2)cc1,0.631µM*,-2.4%,-0.8%,1.0,5.4%,1.41µM*
COc1ccc(O)c(/C=N/NC(=O)c2cccc(N3CCCC3=O)c2)c1,3.55µM*,34.8%,0.9%,1.1,8.7%,3.55µM*
Cc1ccc(C(=O)NNC(=O)c2cc3ccccc3cc2O)cc1,14.1µM*,8.3%[57.1 µM],-1.5%,-0.7,-4.7%,?
O=C(/C=C/c1ccccc1)N(Cc1cccc(Cl)c1)C1CCS(=O)(=O)C1 (stereo not drawn),19.2%,23.2%[11.4 µM],-2.4%,-0.1,-20.3%[11.4 µM],7.2%
O=C(Nc1nc(-c2ccc(Cl)cc2Cl)cs1)c1ccc(OCC2CCCO2)cc1 (stereo not drawn),-36.8%,18.7%[57.1 µM],1.2%,-2.2,8.3%[57.1 µM],17.8µM*
Cc1[nH]c2ccccc2c1CCN(Cc1cccs1)C(=S)Nc1ccccc1,5.62µM*,5.7%,-1.1%,-5.0,-2.8%,-1.9%
COc1ccccc1N=Nc1nc(-c2ccccc2)c(-c2ccccc2)[nH]1,3.16µM*,16.4%,0.2%,0.9,-4.9%,5.01µM*
O=c1c(O)c(-c2ccc(O)cc2O)oc2cc(O)cc(O)c12,4.7%,7.08µM*,nt,-0.5,8.9%[57.1 µM],1.4%
Cc1ccc(CN(C)C(=O)c2ccc(NS(=O)(=O)c3ccc4[nH]c(=O)[nH]c4c3)cc2)cc1,nt,9.6%,nt,nt,2.4%,nt
Cc1c(OC(=O)c2ccc([N+](=O)[O-])cc2)c2c(c[n+]1C)COC(C)(C)OC2,-3.0%,44.7µM*,-1.2%,-5.6,0.4%,-1.6%
CCOc1ccc(-n2cc(-c3ccc(OC)c(OC)c3)[nH]c2=S)cc1,1.26µM*,?,0.7%,-0.8,9.7%,?
Cc1ccc(S(=O)(=O)NCC(=O)NCc2ccncc2)cc1,5.1%,8.3%[57.1 µM],-2.1%,-0.2,9.7%[57.1 µM],-11.2%
O=[N+]([O-])c1ccc(/C=C/C2=NN(c3ccccc3)C(c3ccco3)C2)cc1 (stereo not drawn),?,?,2.3%,-25.8,-13.1%,20µM*
COc1ccc(Cl)cc1NS(=O)(=O)c1cccc2cccnc12,?,6.3%[57.1 µM],-1.0%,-1.8,1.7%[57.1 µM],-11.6%
Cc1onc(-c2ccccc2)c1C(=O)NNC(=S)NC(=O)/C=C/c1ccccc1,5.62µM*,5.6%,nt,12.8,5.8%,?
SMILES,RORg inh,TrxR1 inh,GALK inhibitor,Coupling enz,TrxR1 substrate,VP16 counter
O=C(NC(=S)Nc1ccc(S(=O)(=O)Nc2nccs2)cc1)c1cccnc1,-22.0%,-47.9%,7.7%,6.3,9.8%[57.1 µM],4.9%
O=C(NC(C(=O)O)c1ccccc1)c1ccc(S(=O)(=O)N2CCOCC2)cc1 (stereo not drawn),10.2%,11.1%,-3.4%,2.0,2.5%,0.1%
O=C(Nc1ccc(Cl)cc1)/C(=C/c1cccc(O)c1)c1nc2ccccc2s1,11.2µM*,0.2%,-3.9%,1.5,-4.5%,20µM*
Cc1cc(C)c(C(=O)CC(=O)c2ccccc2Cl)c(O)c1,2.24µM*,-2.1%[57.1 µM],-3.7%,2.8,-0.4%[57.1 µM],4.47µM*
O=C(N/N=C/c1c(O)ccc2ccccc12)c1ccc(CO)nc1,3.98µM*,5.6%,0.0%,-2.2,-12.6%,6.31µM*
C/C(CC(=O)Nc1ccc(Cl)cc1Cl)=N\NC(N)=S,21.4%,-13.0%,0.7%,1.9,-5.7%,-7.4%
Clc1nccnc1N/N=C/c1ccc(Br)cc1,4.47µM*,-8.1%,2.5%,-2.1,-8.6%,?
CCOC(=O)C1CCN(C(c2cccs2)c2sc3nc(C)nn3c2O)CC1 (stereo not drawn),-16.8%,15.4%[57.1 µM],0.0%,3.2,2.5%[57.1 µM],-8.8%
O=C(c1cc(-c2ccccc2O)on1)N1CCOCC1,5.5%,-2.9%,15.7%,1.6,-10.6%,3.3%
Cc1ccc(S(=O)(=O)N2CCCCC2C(=O)N2CCN(c3ccccc3F)CC2)cc1 (stereo not drawn),0.0%,11.3%[57.1 µM],-4.3%,-1.9,6.2%[57.1 µM],-0.2%
C#CCNC(=O)C1=C[C@@H](C2CC2)[C@H](CCCO)[C@@H](OCC)O1,-34.0%,28.5%,1.8%,1.7,5.5%,-9.5%
COc1ccc(-n2c(-c3cnccn3)n[nH]c2=S)cc1,?,-12.7%,-1.6%,-1.6,5.2%,-10.2%
CCOc1ccc(-c2noc(CCC(=O)O)n2)cc1,0.355µM*,14.1%[57.1 µM],0.6%,0.2,10.5%[57.1 µM],1.41µM*
Cc1ccc(/C=C/C(=O)Nc2ccncc2)o1,15.7%,79.4µM*,4.4%,1.2,-16.9%,?
Cc1c(Nc2cc(N3CCOCC3)c3nonc3c2[N+](=O)[O-])c(=O)n(-c2ccccc2)n1C,-8.6%,nt,0.2%,-1.2,nt,-8.2%
Cc1ccc(S(=O)(=O)N2CCOCC2)cc1C(=O)NCC1CCCO1 (stereo not drawn),-0.3%,-8.7%,8.1%,nt,-6.8%,0.0%
COc1ccc(C(CNC(=O)c2cc(SC)ccc2Cl)N(C)C)cc1 (stereo not drawn),-2.2%,5.0%,7.1%,0.9,6.1%,-3.3%
CNC(=S)N/N=C/c1ccc(N(C)C)cc1,1.58µM*,-13.5%[57.1 µM],0.8%,2.0,10.0%[57.1 µM],7.08µM*
Cc1cc2ncn(-c3ncnc4scc(-c5ccccc5)c34)c2cc1C,5.62µM*,-11.4%,2.9%,-3.6,-11.9%,-25.0%
COCCNc1oc(-c2ccco2)nc1S(=O)(=O)c1ccccc1,3.1%,-29.4%,-3.3%,nt,-4.9%,-0.7%

# Compound activity from PubChem.
